Rows were chosen to be rich in hits. Some 17% of all compounds tested hit in one or more screens of this group.
DT40 TDP1 CPT: qHTS for Inhibitors of human tyrosyl-DNA phosphodiesterase 1 (TDP1): qHTS in cells in presence of CPT | chicken DT40 Tdp1-/-;hTDP1 cells + 20 nM CPT, ATP luminescence, 48 h | Potency, µM (highest dose often 46.2 µM), actives largely listed as inhibitors | 420,000 tested, 12% active; further: nearly all actives have a fitted effect of over 55% in size
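Chicken DT40 Tdp1-/- cells stably complemented with human TDP1 were seeded at 400 cells/well in medium containing 20 nM camptothecin, exposed to pin-transferred compounds, and grown at 37 °C for at least 48 hr. Viability was read as ATP luminescence.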
HepG2 tox: qHTS for Inhibitors of TGF-b: Cytotox Counterscreen; HepG2 CAGA-GFP viability, ATP luminescence, 18 h; Potency, µM (doses to about 46.1 µM), usual class: cytotoxic; 410,000 tested, 0.76% active
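CellTiter-Glo luminescence gave cytotoxicity after 18 hours at 37 degrees C. The cells were HepG2 CAGA-GFP in 1% FBS DMEM, stimulated with 500 pg/mL TGF-beta after compound addition. %Activity was normalised to no-cell wells (complete cell-killing) and DMSO (no toxicity), and curves were fitted and classified.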
ATXN2 expr inh: Primary qHTS for Inhibitors of ATXN expression | 360,000 tested, 0.72% active | Potency, µM (series often up to 57 µM), usual class: inhibitors | HEK-293 ATXN2-luciferase reporter, luminescence, 24 h | AID 1745845, 2022; further: nearly all actives have a fitted effect of over 55% in size
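ATXN2-luciferase reporter cells (luciferase flanked by upstream and downstream ATXN2 gene portions) were treated 24 h at 37 °C with compounds at up to 57 uM. SteadyGlo luminescence gave expression; GF-AFC fluorescence gave viability.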
S2 tox: Viability Counterscreen for Primary qHTS for Inhibitors of ATXN expression; 400,000 tested, 0.49% active; S2 cells (HEK-293 line with an ATXN2-luciferase reporter) viability, CellTiter-Fluor protease fluorescence, 24 h; Potency, µM (titrated, usually from 56.7 µM), actives largely listed as cytotoxic; AID 651635, 2014; further: nearly all actives have a fitted effect of over 40% in size
TGFb inhibitor: qHTS for Inhibitors of TGF-b; HepG2 CAGA-GFP TGF-b/SMAD3 reporter, GFP fluorescence, 18 h; TGF-beta stimulated, 500 pg/mL final; Potency, µM (titrated, usually from 46.1 µM), hits mostly inhibitors; 410,000 tested, 1.2% active; AID 588855, 2011; further: nearly all actives have a fitted effect of over 65% in size
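Cell-based qHTS in HEPG2 carrying a CAGA-GFP Smad reporter; compounds added before 500 pg/mL final TGF-beta, 18 h incubation at 37 degrees C, GFP fluorescence quantified per cell by imaging cytometry.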
DT40 TDP1 no CPT: qHTS for Inhibitors of human tyrosyl-DNA phosphodiesterase 1 (TDP1): qHTS in cells in absence of CPT | AID 686978, 2013 | 420,000 tested, 15% active | DT40 Tdp1-/- hTDP1 cells, no CPT, ATP luminescence, 48 h | Potency, µM (doses to about 46.2 µM), hits mostly inhibitors; further: nearly all actives have a fitted effect of over 55% in size
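Stably hTDP1-transfected Tdp1-null chicken DT40 cells were treated with library compounds minus camptothecin and grown for at least 48 hr at 37 °C, after which cellular ATP was quantified by luminescence.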
Numbers stand for hits; 0 = inactive; ? = inconclusive; - = no result shown; ! = not confirmed by another sample. The call rests on the fitted dose curve; in most records, active means well fitted curve in the direction sought with a large enough effect; inconclusive means small, poorly fitted or top-dose-only effect, or another doubt; inactive means no such curve, though single readings can be large; an effect the other way counts as inactive or inconclusive.

SMILES	DT40 TDP1 CPT	HepG2 tox	ATXN2 expr inh	S2 tox	TGFb inhibitor	DT40 TDP1 no CPT
COc1cc(OC)c2c(-c3ccccc3)cc(=O)oc2c1C(CCN1CCCCC1)c1ccc(N(C)C)cc1 (centres undefined)	10µM	0	?	22µM	?	15µM
COc1ccc(NC(=S)NNC(=O)COc2ccc(Cl)cc2Cl)cc1	?	0	0	0	0	21µM
Cc1onc(-c2ccccc2)c1C(=O)N/N=C(\N)COc1ccc(Cl)cc1	16µM	0	0	0	0	?
COC(CC(=O)NNC(=S)Nc1ccc(Cl)cc1)OC	18µM	0	0	0	0	18µM
Cc1sc2ncnc(SCC(=O)c3ccc4c(c3)OCCO4)c2c1-c1ccccc1	6.51µM	0	0	0	0	9.2µM
COCCOC(=O)c1c(C)oc2ccc(NS(=O)(=O)c3ccc(F)cc3)cc12	?	0	-	0	?	0
COc1cc(OC)cc(C(=O)Nc2ccc3c(c2)CCCN3C(=O)c2cccs2)c1	18µM	0	0	0	0	23µM!
CCC(=O)N/C(N)=N/c1nc(C)c2cc(C)c(C)cc2n1	0	0	0	0	0	?
COc1ccc2ccccc2c1CN1CCCC(n2cc(C(=O)N3CCCC3)nn2)C1 (centres undefined)	0	-	-	0	-	0
CCc1cc2c(=O)c(-c3cnn(-c4ccccc4)c3)c(C)oc2c(CN2CCCCC2)c1O	?	0	0	0	0	25.9µM
CCn1c(COc2ccc(=O)n(-c3ccccc3)n2)n[nH]c1=S	0	0	0	0	0	0
Cc1cccc(NC(=O)CN2CCC(NC(=O)C3CCCCC3)CC2)c1C	0	0	-	0	0	?
COc1ccc(C(C)NC(=O)C2CCN(CCOc3ccc(Cl)cc3Cl)CC2)cc1OC (centres undefined)	23µM	0	?	?	?	23µM
CCCCN(CC)C(=O)CSc1nc2n[nH]c(C)c2c(=N)n1-c1ccc(CC)cc1	10.3µM	0	-	-	1.41µM	5.17µM
Cc1cccc(NC(=O)CSc2nc3c([nH]c4ccccc43)c(=O)n2-c2ccc(F)cc2)c1C	?	0	-	-	0	?
COc1cc(CNC(C)C23CC4CC(CC(C4)C2)C3)ccc1OCC(=O)NC(C)(C)C (centres undefined)	0	0	0	?	?	21µM
COc1ccc(C2C=C(c3cccc(OC)c3)Nc3c(C(=O)Nc4ccccc4)cnn32)cc1 (centres undefined)	?	0	?	0	0	?
Cc1coc2cc3oc(=O)c(CC(=O)NCc4ccc(F)cc4)c(C)c3cc12	6.51µM	0	-	-	0	5.8µM
CCOc1cc(/C=N/Nc2cccc(C(=O)O)c2)ccc1OC(=O)c1ccccc1	0	0	14.1µM	0	0	?
O=C(CC1Oc2ccccc2NC1=O)NCc1ccccc1 (centres undefined)	?	0	0	0	0	0
O=C1N=C(N2CCOCC2)S/C1=C/c1cc2c(cc1[N+](=O)[O-])OCO2	12µM	0	0	0	0	13µM
CCNC(=O)CC1C(=O)N(c2cccc(OC)c2)C(=O)N1Cc1ccc(OC)c(OC)c1 (centres undefined)	0	0	0	0	0	0
COc1cc(NC(=O)c2ccc(C)cc2)c(OC)cc1NC(=O)CN1CCOCC1	?	0	0	?	0	16.4µM
CCOC(=O)c1ccc(CN(Cc2ccc(Cl)cc2Cl)S(=O)(=O)c2ccc(F)c(C)c2)cc1	?	0	-	-	0	?
COc1ccc(OC)c(/C=C/c2ccc3ccccc3n2)c1	?	0	-	-	0	?
SMILES	DT40 TDP1 CPT	HepG2 tox	ATXN2 expr inh	S2 tox	TGFb inhibitor	DT40 TDP1 no CPT
CC(=O)c1ccc(NC(=O)CSc2nnc(Cn3cnc4ccccc43)o2)cc1	0	0	0	0	0	0
COc1cc(=O)n2c(c1C(=O)NCc1ccc3c(c1)OCO3)CCN(C(=O)c1ccc(C)cc1)CC2	0	-	-	0	-	0
O=C(CNC(=O)c1cccnc1)c1ccc(F)cc1	0	0	-	-	0	0
C/C(=N\NC(=O)c1cc(-c2ccc(C)s2)[nH]n1)c1ccco1	?	0	-	?	0	18µM
COc1ccccc1NC(=O)CN1C(=O)NC2(CCCc3ccccc32)C1=O (centres undefined)	0	0	0	0	0	0
COc1cccc(-c2nn(-c3ccccc3)cc2CN(C)Cc2ccno2)c1	21µM	0	-	0	0	21µM
CC(=O)N1CCN(C2=NC(=O)/C(=C/c3ccc(OS(=O)(=O)c4ccccc4)cc3)S2)CC1	21µM	0	0	0	0	?
COc1cccc(Nc2nc(-c3ccccc3)c3cc(C)ccc3n2)c1	7.3µM	0	-	-	0	?
Cc1sc(NC(=O)CN(Cc2ccc(F)cc2)C(=O)C(C)(C)C)c(C(N)=O)c1C	13µM	0	0	?	0	8.2µM
Cc1ccc(CNc2oc(-c3ccco3)nc2C#N)cc1	0	0	0	0	0	?
COc1cc(OC)cc(-c2cc3nc(C)c(CCC(=O)NCc4ccccc4)c(C)n3n2)c1	?	0	8.9µM	?	0	18µM
CN(Cc1ccc(Cl)cc1)C(=O)c1ccccc1SCC(=O)N1CCCC1	?	0	0	0	0	?
CCOc1c(Br)cc(CNC2CCCCCCC2)cc1OC	20.6µM	11.2µM	-	?	?	14.6µM
O=c1c2cc(N3CCOCC3)ccc2[nH]c(=S)n1Cc1ccco1	?	0	0	0	0	20.6µM
COc1cccc(C2CC(c3cccs3)=NN2C(=O)CSc2nc3ccccc3s2)c1OC (centres undefined)	14.6µM	0	0	0	?	13µM
O=S(=O)(c1ccc(Cl)cc1)N1CCC2(CC1)CO2	?	0	0	0	0	0
O=C1NC(=O)/C(=C/c2cc3c(cc2Br)OCO3)S1	0	0	0	0	0	?
COCC(=O)N1CCC[C@@]2(CCN(c3ccccc3)C2)C1	0	-	-	-	-	0
CCOc1ccc(C2=CC(c3cccc(Br)c3)n3c(nc4ccccc43)N2)cc1Cl (centres undefined)	?	0	0	0	0	13µM
CC(NC(=O)c1sc2ccccc2c1Cl)C1CCCO1 (centres undefined)	21µM	0	0	0	0	?

Compound activity from PubChem BioAssay.
